ROC1-CUL1 inh: blocks human RBX1-Cullin-1 di-ubiquitin formation | P62877+Q13616 | in vitro K48 di-Ub FRET, acceptor:donor ratio, 45 min | inhibition, % at 10 µM | 140,000 tested, 0.6% active | AID 1347404; in the data active = inhibition above about 25%
Target sequence (P62877 whole entry, looked up): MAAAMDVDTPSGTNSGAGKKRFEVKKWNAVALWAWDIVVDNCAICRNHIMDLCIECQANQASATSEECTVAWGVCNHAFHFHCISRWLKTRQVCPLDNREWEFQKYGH
Target sequence (Q13616 whole entry, looked up): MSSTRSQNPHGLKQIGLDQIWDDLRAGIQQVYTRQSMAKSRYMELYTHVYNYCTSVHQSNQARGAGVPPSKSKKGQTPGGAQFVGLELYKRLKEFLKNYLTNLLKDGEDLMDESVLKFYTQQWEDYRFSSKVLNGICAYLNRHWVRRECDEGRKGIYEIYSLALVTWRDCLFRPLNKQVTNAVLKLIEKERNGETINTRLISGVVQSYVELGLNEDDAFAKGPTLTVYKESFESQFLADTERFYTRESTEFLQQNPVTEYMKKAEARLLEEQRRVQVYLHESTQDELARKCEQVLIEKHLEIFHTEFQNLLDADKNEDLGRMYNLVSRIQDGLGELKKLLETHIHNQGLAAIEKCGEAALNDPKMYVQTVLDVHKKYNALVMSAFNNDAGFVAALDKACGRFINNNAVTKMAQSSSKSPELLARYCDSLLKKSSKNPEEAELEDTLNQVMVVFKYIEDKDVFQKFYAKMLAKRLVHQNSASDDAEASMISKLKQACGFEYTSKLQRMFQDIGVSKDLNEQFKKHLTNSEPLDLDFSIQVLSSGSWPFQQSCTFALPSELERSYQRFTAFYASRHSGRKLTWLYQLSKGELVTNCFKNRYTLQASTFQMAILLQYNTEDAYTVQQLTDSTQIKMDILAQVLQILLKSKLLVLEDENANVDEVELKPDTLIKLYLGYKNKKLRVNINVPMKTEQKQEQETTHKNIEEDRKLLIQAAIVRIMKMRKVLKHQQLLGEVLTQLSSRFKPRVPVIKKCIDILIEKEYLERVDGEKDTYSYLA
An asterisk follows results filed as active. The sample as a whole holds a higher share of hits than the screen did.

SMILES	ROC1-CUL1 inh
C=CCOc1ccc(C2C(C(=O)OCC)=C(C)N=c3s/c(=C\c4cc(I)c(O)c(OC)c4)c(=O)n32)cc1 (centres undefined)	37*
CC1=NC2C3CCCCC3S(=O)(=O)C2C(c2ccc(Br)cc2)C1C#N (centres undefined)	8
Cc1[nH]n(-c2ccccc2)c(=O)c1C(c1ccc2c(c1)OCO2)c1c(C)[nH]n(-c2ccccc2)c1=O	46*
Cc1cc(C)cc(NS(=O)(=O)c2ccc3c(c2)C(=O)C(C(=O)NCc2ccco2)C=N3)c1 (centres undefined)	0
O=C(c1cn(Cc2ccccc2F)nn1)N1CCCCCCC1	-13
CC(=O)C(C(C)=O)C1=C(Cl)C(=O)C(=O)c2c(C(=O)c3ccc(C)cc3)coc21	79*
CCOc1ccc(NC(=O)c2ccc([N+](=O)[O-])cc2Cl)cc1	1
COc1ccccc1C1NCCS1 (centres undefined)	33*
O=C(CSc1nc2ccccc2nc1SCC(=O)c1ccccc1)c1ccccc1	-4
CCOC(=O)C1=C(C)N=c2s/c(=C\c3ccc(O)c(Br)c3)c(=O)n2C1c1ccc(OC)cc1 (centres undefined)	35*
Brc1ccc(-c2nnc(-c3ccc4ccccc4c3)c3conc23)cc1	-9
CCCCC(=O)Nc1cccc2cccc(S(=O)(=O)O)c12	95*
COc1ccc(-c2ccc(C(=O)N(Cc3ccncc3)Cc3cccc(OCCc4ccc(F)cc4)c3)o2)cc1	2
CCCCN1C(=O)/C(=C/c2ccc3c(c2)OCO3)C(=O)N(Cc2ccco2)C1=S	101*
O=C1C(Sc2ncn[nH]2)=CC(=NS(=O)(=O)c2ccc(Cl)cc2)c2ccccc21	90*
CC(C)CCNS(=O)(=O)c1cc(Cl)ccc1Cl	-13
CCCCC(=O)Nc1ccccc1NC(=O)C(C)C	-3
Brc1cc(-c2ccncn2)cs1	-3
C=CCOc1ccc(/C=C2\C(=O)NN(c3ccc(Cl)cc3)C2=O)cc1OC	-10
C=CCS(=O)(=O)NC1CCCc2nc(-c3ccccc3)ncc21 (centres undefined)	14
COc1cc(C(c2c(C)[nH][nH]c2=O)c2c(C)[nH][nH]c2=O)ccc1OC(=O)c1ccc(Cl)c(Cl)c1	3
CC1=NC(=O)C(C(=O)/C=C/c2ccccc2)=C(C)C1	1
COCCN1CCC(CN(Cc2ccncc2)CC(C)C)CC1	0
Cc1cc(C)c(S(=O)(=O)c2cccc(C(C)C)c2)c(C)c1	-1
CC(C)(C)c1ccc(S(=O)(=O)Nc2ccc(O)c(C(=O)O)c2)cc1	4
SMILES	ROC1-CUL1 inh
O=C(CSc1nc(-c2ccccc2)cs1)NC1=NN(c2ccccc2)C(=O)C1	-16
CC(=O)C1C(=O)Oc2c(ccc3ccccc23)C1=O (centres undefined)	40*
O=C(OCC1CCCO1)c1ccc(COc2cc(Cl)ccc2Cl)cc1 (centres undefined)	-9
Cc1ccc(/C=C2/C(=O)NN(c3cccc(C(F)(F)F)c3)C2=O)o1	9
Cc1cc(N2CCN(c3ccccc3Cl)CC2)c2nncn2n1	3
Cc1ccccc1CNC(=O)c1ccc(N2CCOCC2)cc1	-8
CCOc1cc(/C=C2\C(=O)NN(c3ccccc3)C2=O)cc(Br)c1OCCCOc1ccc(C)cc1	17
CCC1(N)C(=O)c2ccccc2C1=O	7
O=C(COc1ccccc1Cl)Nc1ccc(-c2nnc(-c3ccco3)o2)cc1	-3
CCCCC(=O)Nc1ccccc1O	4
O=C(Oc1cccc2cccnc12)c1ccc([N+](=O)[O-])cc1[N+](=O)[O-]	0
Nc1ccc(S(=O)(=O)N2CCc3ccccc32)cc1	5
CC[n+]1c(/C=C/c2ccc3c(c2)c2ccccc2n3C)ccc2ccccc21	69*
Cc1ccc(/C=C/C(=O)C2C=CC=CC(=O)C2=O)c(C)c1 (centres undefined)	0
O=[N+]([O-])c1ccc(O)c(C=Nc2cc(Cl)cc(Cl)c2)c1	-5
COC(=O)CN1C(=O)S/C(=C/c2cc(C)n(-c3cccc(Br)c3)c2C)C1=O	-9
CCOc1cc(/C=C2\C(=O)NN(c3ccc(C)c(C)c3)C2=O)ccc1O	7
COc1cc(OC)c(C2C3=C(CC(C)(C)CC3=O)N(c3cc(C(F)(F)F)ccc3Cl)C(=N)C2C#N)c(OC)c1 (centres undefined)	3
O=c1/c(=C\c2ccc(F)cc2)sc2n1C(c1ccc(Cl)cc1Cl)C1=C(N=2)c2ccccc2CC1 (centres undefined)	-5
S=C(NCCc1ccccn1)c1ccccc1	6
COc1ccc(/C=C2/C(=N)N3N=C(C(F)(F)F)SC3=NC2=O)c(OC)c1OC	6
CCOC(=O)c1cc(-c2ccc(/C=C3/C(=O)NN(c4ccccc4)C3=O)o2)ccc1Cl	-2
O=C(O)COc1ccc(Br)cc1Cl	-3
N#Cc1c(-c2ccccc2)cc(-c2ccccc2)nc1SCCN1CCOCC1	100*
CCCCN1C(=O)C(=O)N(c2ccccc2)C1=S	1
SMILES	ROC1-CUL1 inh
O=c1ccc(Cl)nn1-c1cccc(Br)c1	-7
COc1ccc(C(=O)c2coc3c2cc(O)c2ccccc23)cc1	13
Cc1ccnc(NC(NC(=O)Cc2ccccc2)(C(F)(F)F)C(F)(F)F)c1	4
O=C(O)c1nn(-c2ccccc2)c(-c2ccccc2)c1C(=O)c1ccccc1	-5
Brc1ccc(-n2cccc2)cc1	6
Fc1ccc(-c2nn3c(-c4ccco4)nnc3s2)cc1	0
O=C(c1ccccc1)c1ccccc1Nc1nc(Cl)nc(Cl)n1	4
O=C(CCCc1ccccc1)Nc1cccc(N2CCC(NCc3cccnc3)CC2)c1	2
O=C1NC(=S)S/C1=C/c1ccccn1	-4
CC(=O)Nc1ccc(NC(=O)CN2CC(c3ccccc3)CC2=O)cc1 (centres undefined)	14
CCc1ccc(N2NC(=O)/C(=C/c3ccc(-c4ccccc4F)o3)C2=O)cc1	-1
c1ccc2c(c1)nnn2CNc1ccncc1	-13
O[C@H]1[C@H](N2CCOC3(CCCC3)C2)c2ccccc2C12CCNCC2	4
O=C(CSc1nnc(Cc2ccccc2)o1)Nc1ccc(Cl)c(Cl)c1	92*
Cc1cc(N=C2NC(=O)/C(=C\c3ccc(Br)o3)S2)ccc1Cl	4
N#C/C(=C\C=C(/Cl)c1ccccc1)C(N)=O	38*
Clc1ccc2c(NCCN3CCN(CCCN4CCN(CCNc5ccnc6cc(Cl)ccc56)CC4)CC3)ccnc2c1	0
Cn1nnnc1Sc1ccc([N+](=O)[O-])cc1Cl	-4
O=C(O)c1ccc(-c2ccc(/C=C3\SC(=O)N(Cc4ccc(F)cc4)C3=O)o2)cc1Cl	92*
CC1=NN(c2cc(Cl)cc(Cl)c2)C(=O)/C1=C\c1ccc(N2CCOCC2)cc1	0
C=CCc1cc(/C=c2/sc3n(c2=O)C(c2ccc(OC)cc2OC)C(C(=O)OCC)=C(C)N=3)cc(OC)c1O (centres undefined)	-6
COc1cc(NC(=O)CSc2nc(-c3ccc(C)cc3)nc3c2Cc2ccccc2O3)cc(OC)c1	5
COc1ccc(CC(=O)Nc2sc3c(c2C(=O)Nc2ccc(Cl)cc2)CCC3)cc1	1
COc1cc(N2CCCC2)c(OC)cc1/C=C1\SC(=O)N(Cc2ccc(C)cc2)C1=O	-13
CC(=O)NC1C(=O)N(c2ccccc2)N=C1C (centres undefined)	4
CN1CCN(c2ccc(NS(=O)(=O)c3ccc(N4CCCC4=O)cc3)cc2)CC1	2
CCC1=NN2C(=N)/C(=C\c3c(C)n(Cc4ccc(Cl)cc4)c4ccccc34)C(=O)N=C2S1	9
COC1=CC(=Cc2c(N)n3nc(-c4ccccc4Cl)sc3nc2=O)C=CC1=O	60*
O=C(Oc1ccccc1C(=O)Oc1ccccc1)c1ccccc1	2
CCO[C@H]1[C@H](NC(=O)CC)c2ccccc2C12CCN(C(=O)c1ccc3cccc(F)c3n1)CC2	-7
